Test results from PubChem BioAssay AID1778 (Sanford-Burnham Center for Chemical Genomics, 2009).
Among all 290,000 compounds or so, about 260 (0.09%) were called active. For the sample, actives were picked, then their nearest neighbours and some compounds at random. Entries with a potency or affinity are not part of this list. Values without a mark were called inactive. Cut-off read from the data, not from the text of the source: active = inhibition above about 50%; inactive = the rest.

molecular target: Kappa-type opioid receptor (Homo sapiens) (UniProt P41145); assay: kappa opioid receptor blockers – cell-based, luminescence, uHTS (AID 1778); details: KOR beta-arrestin recruitment, antagonist mode, active compounds read high; at 10 µM unless noted
Sequence (P41145 whole entry, looked up): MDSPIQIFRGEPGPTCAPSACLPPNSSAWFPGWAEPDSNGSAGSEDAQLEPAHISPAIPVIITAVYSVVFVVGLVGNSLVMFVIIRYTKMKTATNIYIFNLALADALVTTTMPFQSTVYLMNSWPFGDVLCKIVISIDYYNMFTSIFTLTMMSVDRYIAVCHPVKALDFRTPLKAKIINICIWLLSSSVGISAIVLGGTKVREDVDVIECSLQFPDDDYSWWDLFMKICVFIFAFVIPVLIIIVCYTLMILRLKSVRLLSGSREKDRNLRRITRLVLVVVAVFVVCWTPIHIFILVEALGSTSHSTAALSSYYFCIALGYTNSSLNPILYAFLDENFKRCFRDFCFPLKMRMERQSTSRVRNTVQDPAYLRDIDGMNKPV

In order of falling inhibition:
1. O=C(Nc1ccc(S(=O)(=O)Nc2ncccn2)cc1)c1ccc(S(=O)(=O)N2CCCC2)cc1  34.1%
2. CS(=O)(=O)Nc1cccc2cccnc12  30.9%
3. Cc1c(NCc2cc(Cl)cc(Cl)c2O)c(=O)n(-c2ccccc2)n1C  22.8%
4. Oc1csc(Cc2nc(-c3ccc4ccccc4c3)cs2)n1  22.5%
5. Cc1ccccc1Cn1c(=O)n(-c2ccccc2)c(=O)c2ccc(C(=O)NCc3ccco3)cc21  20.6%
6. CCN1C(=O)c2ccccc2S(=O)(=O)c2ccc(C(=O)N3CCOCC3)cc21  16.4%
7. O=C(Nc1nnc(C2=COCCO2)o1)c1cccc(C(F)(F)F)c1  16%
8. Cc1cccc(NS(=O)(=O)c2ccccc2)n1  12.4%
9. Oc1csc(Cc2nc(-c3ccc(Br)cc3)cs2)n1  8.7%
10. COc1cc(NS(=O)(=O)c2ccc(C)cc2)c2ncccc2c1  7.9%
11. Cc1c(NC(=S)Nc2ccccc2C(F)(F)F)cccc1[N+](=O)[O-]  5.9%
12. Oc1csc(Cc2nc(-c3ccc(-c4ccccc4)cc3)cs2)n1  3.4%
13. O=S(=O)(c1cccc2cccnc12)N1CCCCC1  2.6%
14. COc1ccc(-c2nn(CCC(=O)O)cc2/C=C/C(=O)O)cc1[N+](=O)[O-]  2.1%
15. O=C(O)c1ccccc1NS(=O)(=O)c1cccc2cccnc12  1.8%
16. CCn1c(CNC(=O)c2ccco2)nnc1SCC(=O)Nc1cc(C(F)(F)F)ccc1Cl  1.4%
17. Cc1ccc(CNC(=O)C2CCCN(c3nc4ccccc4o3)C2)cc1 (stereo not drawn)  -1.2%
18. CCn1c(=O)c2sccc2n2c(CCCC(=O)NCCc3ccc(S(N)(=O)=O)cc3)nnc12  -3%
19. Fc1ccccc1COc1ccc(/C=N/NC(=S)NCc2ccccc2)cc1  -4.9%
20. COc1ccc(NC(=O)c2ccccc2)cc1NS(=O)(=O)c1ccc(F)cc1  -5%
21. Cc1cc(N)nc2nc(C(F)(F)F)nn12  -5.6%
22. N#Cc1ccc(C(=O)Nc2nnc(-c3cccs3)o2)cc1  -5.8%
23. Cc1ccccc1N(C(=O)c1snc(C(N)=O)c1N)C(C(=O)NCc1ccccc1)c1ccc(O)cc1 (stereo not drawn)  -9.4%
24. O=S(=O)(Nc1cccc2ccccc12)c1ccccc1  -10.6%
25. CCn1c(SCC(=O)NC2CCCCC2)nnc1-c1ccco1  -10.6%
26. CC(C)Oc1cccc(C(=O)N/N=C/c2ccoc2)c1  -11.1%
27. CN(C)S(=O)(=O)c1ccc(C(=O)Nc2nnc(-c3cccs3)o2)cc1  -13%
28. Cc1cccc(Nc2nc(N)c([N+](=O)[O-])c(N3CC(C)CC(C)C3)n2)c1 (stereo not drawn)  -15%
29. Clc1ccc(SCc2cn3cccnc3n2)cc1  -15.8%
30. COc1cccc(C(=O)Nc2nnc(-c3cccs3)o2)c1  -17.8%
31. COc1cc(-c2[nH]ncc2CN2CCN(Cc3cccs3)CC2)cc(OC)c1OC  -18.5%
32. Cc1ccc(COC(=O)c2nn(C)c(=O)c3ccccc23)cc1  -20%
33. O=C1CC(Cc2ccccc2)C(=O)N1CCCn1ccnc1 (stereo not drawn)  -24.1%
34. CCOC(=O)c1c(N)sc(C(O)(C(F)(F)F)C(F)(F)F)c1-c1ccc(F)cc1  -27.6%
35. CS(=O)(=O)NCCCCCCNS(C)(=O)=O  -28.3%
36. CN1CCN(C(=O)c2ccc(COc3ccc(Cl)cc3Cl)cc2)CC1  -29.5%
37. CC(=O)Nc1ccc(S(=O)(=O)Nc2cccc3cccnc23)cc1  -32.6%
38. Oc1csc(Cc2nc(-c3ccccc3F)cs2)n1  -33.9%

In order of rising inhibition:
1. CC(C)(C)c1ccc(OCc2cnc(Cl)s2)cc1  -46.2% [at 20 µM]
2. COC(=O)C1=C(C(=O)OC)[C@@H]2N(C)c3ccc(OC)cc3[C@@]23C[C@@H](C(=O)OC)N(C(=O)c2cccs2)C3=N1  -29.4% [at 20 µM]
3. CCCNS(=O)(=O)c1ccc(OCC(=O)N2CCCC2)cc1  -18.5% [at 20 µM]
4. O=C1CC(C2CCCO2)C(=O)N1c1ccc(Cl)c(Cl)c1 (stereo not drawn)  -15.9% [at 20 µM]
5. CN(C)S(=O)(=O)c1cccc(NC(=O)c2cc(=O)[nH]c3ccccc23)c1  -14.8% [at 20 µM]
6. CCOC(=O)C1(Cc2ccccc2)CCN(Cc2cc(OC)c3c(c2)OCO3)CC1  -13.9% [at 20 µM]
7. CCOC(=O)N1CCN(C(=O)CNC(=O)c2ccc(Br)o2)CC1  3.7% [at 20 µM]

`Cc1ccc2cccc(NS(=O)(=O)c3ccccc3)c2n1` was tested, and the inhibition was 83.9% (active).
With `O=S(=O)(Nc1cccc2cccnc12)c1ccccc1` the inhibition was 99.6% (active).
`O=C(Nc1nnc(-c2cccs2)o1)c1cccc(C(F)(F)F)c1` was tested, and the inhibition was 100% (active).
